12-LOX inh = ALOX12 (human) lipoxygenase inhibition. purified 12hLO, xylenol orange hydroperoxide absorbance. 1.1% of 580,000 active. P18054. Potency, µM (titrated, usually from 108 µM), most hits filed as inhibitors
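Hydroperoxide product was detected by ferrous iron/xylenol orange as the 573 to 405 nm absorbance ratio. Arachidonic acid at 40 uM (final) was turned over for 30 min at room temperature by 150 nM human 12hLO, pH 7.0 Hepes buffer, after 15 min compound preincubation.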
PLK1 PBD inh = blocks phosphopeptide binding to human PLK1 polo-box domain. AID 720504. P53350. Potency, µM, usual class: inhibitors. Plk1 PBD binding of FITC phosphopeptide, fluorescence polarization. 2.8% of 360,000 active; also: series mostly up to about 57 µM; nearly all actives have a fitted effect of over 65% in size
JMJD2A Tudor = inhibitors of human JMJD2A Tudor domain; Potency, µM (top dose mostly 114 µM), most hits filed as inhibitors; AID 504339; O75164; AlphaScreen JMJD2A-Tudor / H3K4me3 peptide binding; 4.4% of 390,000 active; also: nearly all actives have a fitted effect of over 50% in size
HP1b binding inh = inhibitors of HP1-beta chromodomain binding to methylated histone tails; Potency, µM (highest dose often 114 µM), most hits filed as inhibitors; 0.56% of 390,000 active; AlphaScreen HP1-beta / biotin-H3K9me3 peptide binding; also: nearly all actives have a fitted effect of over 70% in size
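HP1-beta protein (50 nM final) preincubated 30 min at room temperature with biotinylated H3(1-18)K9me3 peptide (50 nM) in PBS pH 7.4, 0.01% Tween-20, then compound added for 30 min. AlphaScreen streptavidin donor/nickel chelate acceptor beads (10 ug/mL final), 30 min dark, luminescence read.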
G9a block = inhibitors of human histone lysine methyltransferase G9a | Potency, µM (series often up to 102 µM), actives largely listed as inhibitors | Q96KQ7 | 8.8% of 350,000 active | AID 504332 | G9a H3K9 monomethylation, AlphaScreen, 2 h; also: nearly all actives have a fitted effect of over 75% in size
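Chemiluminescent proximity detection of H3K9 monomethylation, read after 10 min bead incubation in the dark. Reaction: 20 nM G9a, 500 nM biotin-H3K9 peptide, 20 uM SAM cofactor, 2 h, room temperature, following 15 min enzyme-compound preincubation.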
BAZ2B block = blocks human BAZ2B. Q9UIF8. AlphaScreen BAZ2B-H3K14Ac peptide displacement. Potency, µM (top dose mostly 114 µM), most hits filed as inhibitors. 4.4% of 360,000 active. AID 504333; also: nearly all actives have a fitted effect of over 60% in size
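BAZ2B (50 nM) with biotin-H3(5-23)K14Ac peptide (50 nM) in PBS pH 7.4, 0.01% Tween-20, preformed 30 min, then compound 30 min at room temperature; top concentration 110uM. AlphaScreen streptavidin donor/nickel chelate acceptor beads (10 ug/mL final), 20 min dark, signal read.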
Of the large screens only hits and unclear results are named; the others gave an inactive call. Rows were chosen to be rich in hits. Some 9% of all compounds tested hit in one or more screens of this group. Calls follow the shape of the dose curve; as a rule, active = well fitted curve in the direction sought with a large enough effect; inconclusive = small, poorly fitted or top-dose-only effect, or another doubt; inactive = no such curve, though single readings can be large; an effect the other way counts as inactive or inconclusive.

O=C(c1c[nH]c2ccccc12)C(O)C(c1ccccc1)N1CCOCC1 (configuration not stated)	none
NS(=O)(=O)c1ccc(NC(=O)CN2CCN(S(=O)(=O)c3cccs3)CC2)cc1	G9a block 50.1µM
COc1cc(-c2ccc(Nc3ccccc3C(=O)O)c(OC)c2)ccc1Nc1ccccc1C(=O)O	12-LOX inh 35µM, PLK1 PBD inh 17µM, JMJD2A Tudor inconclusive, HP1b binding inh 35µM, G9a block 0.79µM, BAZ2B block 5.6µM
COc1ccc(-c2nn(-c3ccccc3)cc2/C=N/NC(=S)NC(C)C)cc1OC	12-LOX inh 35.5µM, BAZ2B block inconclusive
C/C(=N\Nc1nc2ccccc2c(=O)n1O)c1ccco1	PLK1 PBD inh 21µM, JMJD2A Tudor inconclusive, HP1b binding inh inconclusive, G9a block 79µM
CCOCc1nnc(NC(=O)c2cc(Cl)ccc2OC)s1	12-LOX inh inconclusive, G9a block 6.3µM
O=C(CSc1nn(-c2ccccc2)c(=S)s1)NC(=O)NCc1ccco1	G9a block 14µM, BAZ2B block inconclusive
Cc1ccc(/C(N)=N/OC(=O)Cc2ccccc2)cc1	none
COC(=O)c1ccc(C2C(C(=O)c3ccco3)=C(O)C(=O)N2c2cc(C)on2)cc1 (configuration not stated)	12-LOX inh inconclusive, JMJD2A Tudor inconclusive, G9a block inconclusive
O=C(NCc1ccncc1)C(=O)C1C(=O)Nc2ccccc21 (configuration not stated)	JMJD2A Tudor inconclusive, BAZ2B block inconclusive
OCCC#Cc1c(-c2ccsc2)sc2ccccc12	12-LOX inh inconclusive, G9a block 11µM
COc1cc(CNC2CCCCCC2)cc(OC)c1OC	12-LOX inh inconclusive, JMJD2A Tudor 10µM, G9a block 18µM, BAZ2B block inconclusive
O=C(CSc1ccc(Cl)cc1)NC1CCCC1	none
Cc1cc(C)n(-c2ccccc2[N+](=O)[O-])n1	none
O=C(NNC(=O)c1sccc1-n1cccc1)c1ccc(F)cc1	BAZ2B block inconclusive
O=C1CSC(=S)N1N=Cc1cccc2ccccc12	12-LOX inh inconclusive, JMJD2A Tudor inconclusive (no result: G9a block, BAZ2B block)
CCOC(=O)C(NC(=O)CC)(Nc1ccc(S(=O)(=O)Nc2cc(C)on2)cc1)C(F)(F)F (configuration not stated)	none
CC(C)(C)c1nc2cc(NC(=O)Cn3cnc4ccccc4c3=O)ccc2o1	none (no result: PLK1 PBD inh, JMJD2A Tudor, HP1b binding inh, G9a block, BAZ2B block)
COc1ccc(-c2nc3cnc(Nc4ccccc4)nc3n(CCC#N)c2=O)cc1	none (no result: PLK1 PBD inh, JMJD2A Tudor, HP1b binding inh, BAZ2B block)
CC(/C=C1\SC(=O)N(CC(=O)Nc2ccc(O)cc2)C1=O)=C\c1ccccc1	none
COC[C@@H]1CCCN1c1ncnc2c1CN(C1CCCNCC1)C(=O)CN2C (some centres not stated)	none (no result: PLK1 PBD inh, JMJD2A Tudor, HP1b binding inh, G9a block, BAZ2B block)
O=C(COc1ccccc1)NC1CCSc2ccccc21 (configuration not stated)	G9a block 6.3µM
O=C(O)CCCNS(=O)(=O)c1cccc(Cl)c1	none (no result: PLK1 PBD inh, JMJD2A Tudor, HP1b binding inh, G9a block, BAZ2B block)
CCn1nnnc1SCC(=O)N1N=C(c2cccs2)CC1c1cccs1 (configuration not stated)	G9a block inconclusive
COc1cccc(Nc2ncc3nc(-c4ccccc4)c(=O)n(C[C@H]4CCCO4)c3n2)c1	none (no result: PLK1 PBD inh, JMJD2A Tudor, HP1b binding inh, BAZ2B block)
O=C1/C(=C/c2ccco2)SC(=S)N1c1cccnc1	12-LOX inh 40µM, PLK1 PBD inh 17µM, JMJD2A Tudor 8.9µM, HP1b binding inh 16µM, BAZ2B block 10µM (no result: G9a block)
CCc1ccc(C2CC(=O)N3CN(Cc4ccccc4)CSC3=C2C#N)cc1 (configuration not stated)	12-LOX inh 3.16µM (no result: PLK1 PBD inh, JMJD2A Tudor, HP1b binding inh, G9a block, BAZ2B block)
Cn1cnnc1SCC(=O)Nc1sc2c(c1C#N)CCCCC2	12-LOX inh inconclusive, G9a block 13µM
O=C(NNS(=O)(=O)c1ccc(F)cc1)c1sccc1-n1cccc1	none
Cc1ccc(-c2csc3ncnc(OCC(=O)NC(=O)NCc4ccco4)c23)cc1	12-LOX inh inconclusive, G9a block 56µM, BAZ2B block inconclusive
COc1ccc(-c2nc(CS(=O)CC(=O)NC3CCCCC3)c(C)o2)cc1OC (configuration not stated)	G9a block inconclusive (no result: 12-LOX inh)
Cc1ccc(-c2nc3ncccc3o2)cc1NC(=O)c1sc2ccccc2c1Cl	G9a block inconclusive
Cc1cc(C)cc(C(=O)NCC(=O)OCC(=O)N(C)c2ccccc2)c1	PLK1 PBD inh 24µM, JMJD2A Tudor 50µM (no result: BAZ2B block)
COc1ccc(C2C(C#N)=C(C)NC3=C2C(=O)c2ccccc23)cc1 (configuration not stated)	12-LOX inh inconclusive, JMJD2A Tudor inconclusive, G9a block inconclusive, BAZ2B block inconclusive
Fc1ccc(CNc2nc(-c3ccco3)cc(C(F)(F)F)n2)cc1	none (no result: G9a block)
COC(=O)N/N=C/c1ccc(OC(=O)/C=C/c2ccco2)cc1	12-LOX inh inconclusive, JMJD2A Tudor inconclusive, BAZ2B block 71µM (no result: G9a block)
Cc1cc(Cl)ccc1NNC(N)=S	G9a block 20µM
COc1ccc(CN2C[C@@H]3C(=O)N(CCc4ccccc4)C(=O)[C@@H]3C2)c(OC)c1	none (no result: PLK1 PBD inh, JMJD2A Tudor, HP1b binding inh, G9a block, BAZ2B block)
CCOc1ccc(C(=O)Nc2cc(NC(=O)c3ccc(OCC)c(Cl)c3)cc(C(=O)O)c2)cc1Cl	12-LOX inh inconclusive, PLK1 PBD inh inconclusive, JMJD2A Tudor 50µM, HP1b binding inh inconclusive, G9a block inconclusive, BAZ2B block inconclusive
O=C1OC(c2ccccc2)=C/C1=C\N1CCOCC1	12-LOX inh inconclusive, JMJD2A Tudor inconclusive, G9a block 8.9µM
CN(C)c1cccc2c1c(NC(=O)c1ccc(F)cc1)nn2C	12-LOX inh inconclusive
O=[N+]([O-])c1cccc(/C=N/NS(=O)(=O)c2ccccc2)c1	none (no result: G9a block)
COC(=O)c1ccc2c(c1)C(C)(C)C(/C=C/c1ccc(OC)c(OC)c1OC)=[N+]2C	12-LOX inh 2.5µM, PLK1 PBD inh inconclusive, JMJD2A Tudor 56µM, BAZ2B block inconclusive
CC1(C)Cc2c(cnn2-c2ccc(F)cc2)C(NC(=O)C2=NNC(=O)CC2)C1 (configuration not stated)	PLK1 PBD inh 3µM, JMJD2A Tudor 16µM
Cc1ccc(NC(=O)CCc2ccc(C)o2)c(Br)c1	PLK1 PBD inh inconclusive, G9a block inconclusive
COc1cccc(C2=CC(c3cccc(OC)c3OC)n3nnnc3N2)c1 (configuration not stated)	12-LOX inh inconclusive, G9a block 10µM
Cc1ccc(C(=O)c2ccc(CC(=O)O)n2C)cc1	none
Cc1[nH]n(-c2ccccc2)c(=O)c1C(c1cccc([N+](=O)[O-])c1)c1c(C)[nH]n(-c2ccccc2)c1=O	PLK1 PBD inh 24µM, JMJD2A Tudor inconclusive, G9a block 35µM, BAZ2B block 28µM
O=C(CSc1nnc(-c2cccnc2)n1Cc1ccco1)c1ccc2ccccc2c1	G9a block 50µM
